Screens as filed in PubChem BioAssay.
The list is not random: actives were taken first. Their share in the collection is about 19%.
TDP1 cell CPT: growth inhibition of DT40 Tdp1-/-;hTDP1 cells with camptothecin (screen for TDP1 inhibitors) | chicken DT40 Tdp1-/-;hTDP1 cells + 20 nM CPT, ATP luminescence, 48 h | Potency, µM (series often up to 46.2 µM), without a hit: at the highest dose activity change, negative = growth inhibition, hits mostly inhibitors | 420,000 tested, 12% active; note: nearly all actives have a fitted effect of over 55% in size
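Chicken DT40 Tdp1-/- cells stably complemented with human TDP1 were seeded at 400 cells/well in medium containing 20 nM camptothecin, exposed to pin-transferred compounds, and grown at 37 °C for at least 48 hr. Viability was read as ATP luminescence.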
KB-3-1 tox: KB-3-1 parental cell cytotoxicity | KB-3-1 viability, CellTiter-Glo ATP luminescence, 72 h | Potency, µM (series often up to 46.1 µM), most hits filed as cytotoxic | 400,000 tested, 1.4% active; note: nearly all actives have a fitted effect of over 60% in size
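72 h, 37 °C compound treatment of KB-3-1 parental cells; CellTiter-Glo added, 10 min, luminescence read. Data corrected against DMSO-only plates and normalized before curve fitting.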
HT1080-NT tox: kills 2HG-producing HT-1080-NT fibrosarcoma cells. HT-1080-NT fibrosarcoma viability, CellTiter-Glo ATP luminescence, 48 h. Potency, µM (series often up to 46.1 µM), inactives show at the top dose activity, negative = less viability, most hits filed as cytotoxic. 360,000 tested, 1.6% active. AID 686970;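 note: NT is the 2HG producing partner of a matched IDH1 knockdown line; 0% = DMSO-treated cells and -100% = media-only wells without cells; nearly all actives have a fitted effect of over 55% in size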
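HT-1080-NT; 750 cells/well; 5% FBS RPMI; 48 h compound, 37 degrees C; CellTiter-Glo luminescence; curve fitting and curve-class assignment.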
KB-V1 cytotox: kills drug-selected multidrug resistant KB-V1 cells | KB-V1 MDR cells viability, CellTiter-Glo, 72 h | 400,000 tested, 3.4% active | Potency, µM (highest dose often 46.1 µM), usual class: cytotoxic; note: nearly all actives have a fitted effect of over 60% in size
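Potencies derive from concentration-effect curves fitted to normalized luminescence (CellTiter-Glo) of KB-V1 cells treated for 72 h at 37 degrees C in phenol-red-free DMEM containing 10% FBS.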
TDP1 cell noCPT: qHTS for Inhibitors of human tyrosyl-DNA phosphodiesterase 1 (TDP1): qHTS in cells in absence of CPT | DT40 Tdp1-/- hTDP1 cells, no CPT, ATP luminescence, 48 h | Potency, µM (series often up to 46.2 µM), for the others: at the highest dose activity change, negative = growth inhibition, usual class: inhibitors | 420,000 tested, 15% active | AID 686978, 2013; note: nearly all actives have a fitted effect of over 55% in size
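A cellular qHTS used chicken DT40 cells lacking endogenous Tdp1 but carrying stably transfected human TDP1. Compounds were applied without camptothecin, and cell growth kinetics were judged by ATP-dependent luminescence after ≥48 hr.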
HT1080 IDH1KD tx: HT-1080 IDH1 knockdown cell toxicity (counter line); 360,000 tested, 2% active; Potency, µM (titrated, usually from 46.1 µM), for the others: top-dose activity, negative = toxicity, hits mostly cytotoxic; HT-1080 IDH1 knockdown viability, ATP luminescence, 48 h;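 note: 0% = DMSO wells and -100% = cell-free medium wells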
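In this qHTS, HT-1080 cells depleted of IDH1 are exposed for 48 h at 37 °C to compound titrations. Toxicity is scored from CellTiter-Glo luminescence, with DMSO as full viability and medium alone as none.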
Active calls of the source: *; i = inactive; ? = inconclusive; . = no result shown; [ ] = remark or other dose. Calls come from the whole dose curve; as a rule, active = well fitted curve in the direction sought with a large enough effect; inconclusive = small, poorly fitted or top-dose-only effect, or another doubt; inactive = no such curve, though single readings can be large; an effect the other way counts as inactive or inconclusive. Unless noted, % is set by controls: 0 for no effect and ±100 for the full control effect; potency is the fitted concentration of half-maximal effect.

SMILES	TDP1 cell CPT	KB-3-1 tox	HT1080-NT tox	KB-V1 cytotox	TDP1 cell noCPT	HT1080 IDH1KD tx
O=C(Nc1ccc2c(c1)OCO2)C1CCCN(S(=O)(=O)c2cccs2)C1 (stereo not drawn)	16µM*	i	-6%	i	?	-14%
CCN(c1ccccc1)S(=O)(=O)c1nnc(NC(=O)C(C)C)s1	-13%	i	-4%	i	-12%	-11%
CCc1nc2c(OCc3cccc(Cl)c3)cccn2c1N(C)C(=O)c1ccc(OC)cc1	?	i	-6%	?	16µM*	-12%
O=C1OCC2=C1C(c1ccc(F)cc1)c1cc3c(cc1N2)OCCO3 (stereo not drawn)	0.18µM*	0.16µM*	0.18µM*	0.033µM*	0.18µM*	0.18µM*
CCCCCCOC(=O)c1ccc(N)cc1	-6%	i	?	i	1%	?
CCOC(=O)c1c(NC(=O)c2ccco2)sc(C(=O)N2CCCC2)c1C	?	i	6%	2.3µM*	?	2%
COc1ccccc1-n1cnnc1SCC(=O)NC1CCCC1	22%	i	-3%	i	-3%	-1%
CC1(C)OC2C(CO)OC(n3cnc4c(=S)nc(N)[nH]c43)C2O1 (stereo not drawn)	12µM*	?	?	?	15µM*	-7%
CSc1ccccc1NC(=O)CN(C)C(=O)c1c(C)nn(Cc2ccccc2)c1C	3%	i	-2%	21µM*	2%	-8%
O=C(NCc1ccco1)C1C(=O)Nc2ccccc2C(=O)N1C1CCCCC1 (stereo not drawn)	6%	i	14%	i	4%	5%
CC(C)(C)OC(=O)NCCCC[C@H](NC(=O)c1nc[nH]c1C(=O)N[C@@H](CCCCNC(=O)OC(C)(C)C)C(=O)OC(C)(C)C)C(=O)OC(C)(C)C	15µM*	i	2%	i	23µM*	1%
O=C(Nc1ccc(Oc2cccc(C(F)(F)F)c2)nc1)c1ccco1	-16%	i	-22%	i	12µM*	?
CCn1c(=O)c2sccc2n2c(CCC(=O)Nc3ccc(OC)cc3OC)nnc12	-6%	i	.	i	4%	.
Cc1cccc(CNC(=O)c2c3n(c(C)cc2=O)-c2ccccc2SC(c2ccsc2)C3)n1 (stereo not drawn)	-22%	.	.	.	-13%	.
O=C(NC1CCCCC1)c1ccc2c(c1)sc1nc(-c3ccccc3)cn12	?	.	.	.	10µM*	.
CCCCOC(=O)C1=C(C)Nc2nnnn2C1c1ccccc1Cl (stereo not drawn)	?	i	?	?	13µM*	?
COc1cc(OC)c2nc(C)c3c(c2c1)N(c1ccc(O)cc1)CC3	?	?	?	i	16µM*	3%
O=[N+]([O-])c1c(NCc2ccco2)ncnc1NCc1ccco1	-4%	i	16%	i	-4%	7%
CCOc1ccc(C(=O)NCc2nc3cccnc3n2Cc2cccc(OC)c2)cc1	-17%	.	.	.	-19%	.
CC(NC(=O)c1ccco1)c1nnc2n1CCN(Cc1ccc(Cl)cc1)CC2 (stereo not drawn)	13%[9.04 µM]	.	.	.	2%	.
CCN(CCCNC(=O)c1nn(-c2ccc(C)cc2)c(=O)c2c1c1ccccc1n2C)c1cccc(C)c1	-27%	i	.	i	?	.
CCc1nn(CC(=O)NCCc2ccc(OC)c(OC)c2)c(=O)c2cc3occc3n12	?	i	.	i	-14%	.
Cc1ccc2c(c1)CN(CCNC(=O)c1cccc(Cn3cccn3)c1)CC(C)O2 (stereo not drawn)	4%[9.04 µM]	.	.	.	-1%	.
N#C/C(=C\c1ccccc1[N+](=O)[O-])C(=O)NCc1ccccc1	-21%	i	-22%	i	21µM*	-16%
[NH-]c1ncnc2c1N=C[N+]2=CC=CCO	2.6µM*	i	0%	i	4.1µM*	-2%
SMILES	TDP1 cell CPT	KB-3-1 tox	HT1080-NT tox	KB-V1 cytotox	TDP1 cell noCPT	HT1080 IDH1KD tx
CC(C)c1ccc(NC(=O)C2CCCN(S(=O)(=O)c3ccc4[nH]c(=O)ccc4c3)C2)cc1 (stereo not drawn)	12µM*	.	.	.	-24%	.
N#CCC(=O)N/N=C/c1ccc(Sc2nc3ccccc3s2)o1	1%	i	3%	?	-27%	-17%
O=C1CC(N2CCN(C3CC(=O)N(CCc4ccccc4)C3=O)CC2)C(=O)N1CCc1ccccc1 (stereo not drawn)	?	i	-20%	?	?	2%[9.24 µM]
CCOC(=O)c1ccc(NS(=O)(=O)c2ccc3c(c2)CCN3C(=O)CC)cc1	13µM*	i	.	i	?	.
Cc1cccc(C)c1NC(=O)CN(C)C(=O)c1cccc(S(=O)(=O)N2CCN(C)CC2)c1	?	i	14%	i	?	10%
COc1ccc(NC(=O)C2CCC(CNS(=O)(=O)c3csc(C(N)=O)c3)CC2)cc1 (stereo not drawn)	?	i	.	i	-15%	.
O=C(NCc1ccc(C(F)(F)F)cc1)c1ccc(-c2cccnc2)c2ccoc12	?	i	-12%	i	?	-3%
CC(C(=O)O)C1CCC2C3CC=C4CC(O)CC[C@@]4(C)C3CC[C@]12C (stereo partly drawn)	2%	.	.	.	0%	.
CCOc1ccc(N=Cc2c(C)[nH]n(-c3nc4ccccc4[nH]3)c2=O)cc1	10µM*	?	5.2µM*	?	9.2µM*	3.7µM*
COc1ccc(-n2cnnc2SCC(=O)Nc2cc(C(C)(C)C)nn2-c2ccccc2)cc1	3%	i	13%	i	-7%	-1%
COc1cc(CNC(=O)Nc2nc(C(N)Cc3ccc(Cl)cc3)cs2)cc(OC)c1OC (stereo not drawn)	?	?	6.5µM*	i	18µM*	?
